Screening data: PubChem, several laboratories
This is a sample that favours compounds with a hit; in the whole collection about 3.2% have one here.
NTR1 agonist: activates human neurotensin receptor 1; 330,000 compounds, 0.17% hits; P30989; AID 493036; activation, % at 20 µM; NTR1-U2OS beta-arrestin-GFP spot imaging, agonist mode;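 active = activation at or above 40% of the spot to cytoplasm intensity ratio, with at least 20 cells analyzed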;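 note: 0% = DMSO without peptide and 100% = 100 nM NTR1 peptide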
Target sequence (P30989 whole entry, looked up): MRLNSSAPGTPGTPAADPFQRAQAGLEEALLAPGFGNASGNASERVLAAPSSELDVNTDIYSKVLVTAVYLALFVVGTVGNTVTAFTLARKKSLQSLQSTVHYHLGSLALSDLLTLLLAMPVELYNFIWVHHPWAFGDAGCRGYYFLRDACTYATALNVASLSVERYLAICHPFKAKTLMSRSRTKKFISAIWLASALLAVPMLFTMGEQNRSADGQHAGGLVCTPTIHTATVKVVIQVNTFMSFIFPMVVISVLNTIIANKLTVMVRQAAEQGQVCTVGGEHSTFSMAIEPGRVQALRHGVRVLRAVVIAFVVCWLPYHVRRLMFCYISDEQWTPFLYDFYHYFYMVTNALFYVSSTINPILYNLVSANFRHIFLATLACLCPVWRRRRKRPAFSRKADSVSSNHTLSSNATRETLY
AHR act: activates the human aryl hydrocarbon receptor; P35869; AHR-responsive luciferase reporter cells, luminescence; activation, % at 5 µM; 320,000 compounds, 2.5% hits; AID 2796; in the data active = activation above about 47%;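 note: 0% = vehicle wells and 100% = reference agonist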
APOBEC3G inh: blocks human APOBEC3G single-stranded DNA deamination. Q9HC16. recombinant A3G, ssDNA deamination FAM/TAMRA fluorescence. inhibition, % at 20 µM. 330,000 compounds, 0.28% hits. AID 493012;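 active = inhibition of at least 40% at 20 µM, with no more than 30% in the related APOBEC3A deaminase screen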;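 note: plate controls were DMSO wells with A3G for no effect and wells lacking A3G enzyme for full effect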
APOBEC3A inh: blocks human APOBEC3A ssDNA deamination; AID 493011; inhibition, % at 20 µM; P31941; recombinant A3A, FAM/TAMRA ssDNA deamination fluorescence; 330,000 compounds, 0.41% hits;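 active = at least 40% inhibition at 20 µM here, with at most 30% in a related deaminase screen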;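 note: plate controls were A3A with DMSO for no effect and wells lacking A3A enzyme for full effect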
Target sequence (P31941 whole entry, looked up): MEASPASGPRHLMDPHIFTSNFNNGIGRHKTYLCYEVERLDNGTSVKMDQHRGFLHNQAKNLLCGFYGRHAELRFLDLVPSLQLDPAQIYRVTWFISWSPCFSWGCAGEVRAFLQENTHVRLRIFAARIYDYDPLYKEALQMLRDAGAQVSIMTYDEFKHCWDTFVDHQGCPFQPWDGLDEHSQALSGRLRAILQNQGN
AHR act confirm: confirmation of human aryl hydrocarbon receptor activators. 2,300 compounds, 87% hits. activation, % at 9 µM. shares compounds with AHR act. human cells, AHR-responsive luciferase reporter, luminescence; in the data active = activation above about 49%;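 note: HepG2 hepatoma cells carrying a DRE-driven firefly luciferase reporter; 0% = vehicle wells and 100% = reference agonist wells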
PXR act counter: PXR activation, counter-screen for AHR activators | shares compounds with AHR act | cell-based PXR reporter, luciferase luminescence | activation, % at 11.6 µM | 2,300 compounds, 88% hits; in the data active = activation above about 11%;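 note: human hepatoma DPX-2 cells expressing full-length human PXR; 0% = DMSO and 100% = reference agonist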
An asterisk follows results filed as active; · = no result shown.

SMILES	NTR1 agonist	AHR act	APOBEC3G inh	APOBEC3A inh	AHR act confirm	PXR act counter
O=C(Nc1nc2c(s1)CCc1ccccc1-2)c1cccs1	21.4	85.5*	-5.0	-1.8	158.0*	19.7*
Cc1c(C(=O)N2CCOCC2)sc2ncnc(N3CCc4ccccc4C3)c12	-0.6	28.1	-4.9	-1.1	·	·
CN(C)C(CNC(=O)C1CC(=O)N(Cc2ccccc2)C1)c1ccccc1 (configuration not stated)	-1.2	4.5	-5.8	-0.6	·	·
Cn1c(=O)c([N+](=O)[O-])c(NCc2ccccc2Cl)c2ccccc21	2.7	45.1	-8.6	-2.7	·	·
Cc1cccc(N/C(N)=N/c2nc(C)cc(C)n2)c1	-1.3	80.7*	-4.0	-2.7	49.9*	12.3*
COc1ccc(S(=O)(=O)n2nc(OC(=O)c3ccccc3)cc2N)cc1	1.6	1.1	-6.4	-5.0	·	·
Cc1ccccc1NC(=O)Cn1nnc(C(=O)NCc2ccco2)c1N	-1.0	7.0	-8.1	-2.5	·	·
CC1=C(C#N)c2nc(N)c(C#N)c(C)c2/C1=C\c1ccc(OCC(=O)O)c(Cl)c1	0.5	7.3	-6.6	3.4	·	·
Cc1ccc2nc(SCC(=O)Nc3cc([N+](=O)[O-])ccc3F)[nH]c2c1	1.0	40.0	1.3	1.2	·	·
CC(=O)Nc1cccc(N/C(N)=N/c2nc(C)cc(C)n2)c1	-1.0	45.8	-3.2	2.5	·	·
O=C(O)CCN1C(=O)/C(=C2\C(=O)N(Cc3ccccc3Cl)c3ccccc32)SC1=S	-0.3	·	-1.3	-1.1	·	·
S=C(NCc1ccc2[nH]c3c(c2c1)CCCC3)Nc1ccccc1	2.3	112.0*	-1.9	-4.5	71.1*	35.5*
CC1CCN(c2nc(-c3cccnc3)nc3scc(-c4ccccc4)c23)CC1	2.4	14.8	-4.5	-0.5	·	·
Cc1ccc(NC(=O)c2cccc(C(F)(F)F)c2)cc1NC(=O)c1[nH]cnc1C(N)=O	-0.1	119.2*	-8.8	-4.0	114.4*	57.4*
Cc1cccc(OCc2nnc(SCC(=O)N(C)C3CCCCC3)o2)c1	1.4	·	-7.4	-0.3	·	·
COc1ccc2nccc(/C=C/c3ccnc4ccc(OC)cc34)c2c1	1.6	104.8*	-9.6	-3.7	95.6*	33.7*
COc1ccccc1NC(=O)c1ccccc1-c1nc(-c2ccccc2OC)no1	3.8	17.1	-6.6	-2.3	·	·
Clc1nc(-c2ccccn2)nc2scc(-c3ccccc3)c12	17.9	79.8*	-0.5	-0.2	59.0*	25.0*
CN1CCc2c(C#N)c(N3CCOCC3)nc(NCC3CCCO3)c2C1 (configuration not stated)	2.0	-3.4	-11.2	-4.4	·	·
O=C(CN(C(=O)CCC(=O)Nc1nccs1)c1cccc(F)c1)NCCc1ccccc1	1.6	2.0	-9.7	-3.4	·	·
COC(=O)c1ccc(NS(=O)(=O)c2cc(-c3cc(C)no3)ccc2OC)cc1	0.4	-1.9	-4.9	-3.2	·	·
Cc1cccc(NC(=O)C2CCCN(c3nc(C)cc(C)n3)C2)c1 (configuration not stated)	0.1	6.7	-0.5	1.3	·	·
O=c1oc2ccccc2cc1-c1cn2cccnc2n1	-0.5	15.8	-4.7	-2.3	·	·
O=C(COC(=O)/C=C/c1ccc(F)cc1)Nc1ccc(S(=O)(=O)N2CCOCC2)cc1	-1.1	-0.8	-1.1	1.3	·	·
COc1ccc(CCN2C(=O)CS/C2=N\NC(=O)c2ccc(C(C)(C)C)cc2)cc1OC	4.4	43.1	-5.9	-8.1	·	·
SMILES	NTR1 agonist	AHR act	APOBEC3G inh	APOBEC3A inh	AHR act confirm	PXR act counter
Cc1[nH]c2ccccc2c1C(=O)CSc1ccc(Cl)cc1	1.4	3.5	-2.0	-1.3	·	·
Cc1ccc(Nc2n[nH]c(C)c2[N+](=O)[O-])c(C)c1	0.9	132.1*	-2.7	0.7	126.8*	15.0*
COc1ccccc1Nc1nc2ccccc2[nH]1	-1.4	119.4*	-10.2	-7.4	62.9*	35.3*
Cc1cc(NC(=O)c2ccc(Cl)c(S(=O)(=O)N3CCCCC3)c2)no1	4.5	1.5	-5.0	1.7	·	·
Cc1cc(C)n(-c2nc3c(c(=O)[nH]c(=O)n3C)n2CCc2ccccc2)n1	0.3	132.7*	-1.5	-7.8	84.3*	67.4*
O=C(OCC(=O)N1CCOCC1)c1cc(F)c(F)cc1Cl	-1.3	-1.1	-5.6	-4.0	·	·
O=C(CN(c1ccc(F)cc1)S(=O)(=O)c1ccc2c(c1)OCCO2)Nc1ccc2c(c1)OCO2	-1.6	101.3*	4.0	2.4	51.6*	71.7*
Nc1ccc2nc(-c3ccc(Cl)cc3)[nH]c2c1	0.6	167.3*	-3.6	-4.4	110.6*	32.8*
O=c1c2ccccc2ncn1-c1ccc(Cl)cc1	-0.8	111.8*	6.6	3.7	114.7*	9.5
CNCC(=O)N(CC(C)C)c1c(N)n(CC(C)C)c(=O)[nH]c1=O	-0.5	-1.2	-1.3	-8.9	·	·
COc1ccc(-c2[nH]c(-c3ccccc3)nc2SCC(=O)Nc2nccs2)cc1	2.4	108.8*	-3.7	-2.4	78.2*	42.4*
O=C1CSC(c2ccc(F)cc2)N1c1nc2ccccc2s1 (configuration not stated)	2.8	149.1*	-7.9	-7.7	98.2*	62.9*
Cc1ccc(S(=O)(=O)N(Cc2ccc([N+](=O)[O-])cc2)C(=O)N2CCN(C)CC2)cc1	0.5	·	-2.8	-0.9	·	·
COc1ccccc1NNC(=O)C(O)(c1ccccc1OC)c1ccccc1OC	-1.2	8.0	-6.7	-2.2	·	·
ClCc1csc(N/N=C/c2cccs2)n1	0.9	13.5	-8.9	-8.2	·	·
O=C(Nc1nc2c(s1)COc1ccccc1-2)c1cccs1	11.2	129.4*	-2.5	-3.7	129.0*	16.2*
Cc1ccc(NC(=O)CSc2nnnn2-c2cccnc2)c(C)c1	-1.8	3.0	-5.8	0.9	·	·
S=c1[nH]nc(-c2cc(-c3ccco3)[nH]n2)n1-c1ccccc1Cl	-1.3	5.7	78.1	40.7	·	·
Cn1c(=NC(=O)C2CC2)sc2cccc(F)c21	1.8	99.6*	3.4	2.1	119.5*	23.3*
c1ccc(-c2ccc(-c3csnn3)cc2)cc1	-0.1	85.6*	-2.5	0.6	96.4*	17.1*
COc1ccc(F)cc1C1=CC(=O)C[C@H](c2ccc3c(c2)OCO3)C1	1.7	86.1*	-5.9	0.8	72.8*	111.7*
Nc1nc2ccc(Cl)cc2c2nc(-c3ccco3)nn12	0.7	107.4*	-4.6	1.8	247.9*	33.8*
COc1ccccc1Nc1nc(N)nc(-c2cc3ccccc3o2)n1	8.0	84.7*	-6.5	-2.6	20.9	46.0*
O=C1C(Cl)=C(NCCc2ccccc2)C(=O)N1CCc1ccccc1	0.0	35.4	-6.1	-0.8	·	·
N#Cc1c(-c2ccccc2)cc2nc3ccccc3n2c1N	-2.9	85.1*	-6.2	-3.9	88.4*	31.1*
COc1ccc(N2CCN(C(CNC(=O)C3CCCCC3)c3ccco3)CC2)cc1 (configuration not stated)	0.1	11.1	-4.2	-1.2	·	·
CCOC(=O)c1c(/N=C/c2ccc(OC)cc2O)sc2c1CCN(C)C2	-0.4	0.3	-6.0	1.0	·	·
CCOc1ccccc1-c1nc(-c2ccc(NC(=O)c3ccc(Br)o3)cc2)no1	3.2	123.1*	-2.2	0.7	106.0*	18.6*
